# Tests used:
# Assay type in all cases: functional
# Plasmodium falciparum [1] = assay: GSK_TCMDC: Inhibition of Plasmodium falciparum 3D7 in whole red blood cells, using parasite LDH activity as an index of growth. Test compounds present at 2uM
# Plasmodium falciparum [2] = assay: GSK_TCMDC: Inhibition of Plasmodium falciparum Dd2 in whole red blood cells, using parasite LDH activity as an index of growth. Test compounds present at 2uM
# HepG2 = assay: GSK_TCMDC: Percent inhibition of human HepG2 cell line. Test compounds present at 10uM.
Structure (SMILES),Inhibition (Plasmodium falciparum [1]) [%],Inhibition (Plasmodium falciparum [2]) [%],Inhibition (HepG2) [%]
Cc1cc(NC(=O)Nc2ccc(Oc3ccccc3)cc2)c2ccccc2n1,91,28,2
NS(=O)(=O)c1cccc(-c2ccc3nccc(-c4cccc(S(N)(=O)=O)c4)c3c2)c1,98,99,40
Cl.O=C1COc2cc(Cl)c(CNC3CCN(CCc4ccnc5c(F)cc(F)cc45)CC3)nc2N1,98,49,96
Cl.Ic1cc(Nc2ncnc3ccsc23)ccc1OCc1ccccc1,100,81,22
CN(C)c1ccc(CN2CCCCC(NC(=O)c3cc(-c4ccccc4F)cs3)C2)cc1.O=C(O)C(F)(F)F (stereo unspecified),100,28,13
O=c1cc(NCCCCNCc2cccc(C(F)(F)F)c2)[nH]c2ccccc12,94,34,13
O=C(NCCNc1ccnc(Nc2ccc(F)cc2)n1)Nc1ccc2c(c1)OCO2,97,3,15
Cc1cc(-c2cc(-c3ccc(OCCN(C)C)cc3)[nH]c2-c2ccc3c(c2)CCC3=NO)ccn1,100,92,0
CNCCNCc1cccc(-c2cccc(-c3nc4cc(C(F)(F)F)ccc4[nH]3)c2)c1.O=C(O)C(F)(F)F,100,97,22
Cc1[nH]c(C)c(-c2ccc(-c3ccc(Cl)cc3)nc2)c(=O)c1Cl,95,96,8
COCCn1c(Sc2ncnc3sccc23)nc2ccccc21,95,72,0
CC(=O)c1c[nH]c(C(=O)Nc2ccc(-c3cn4ccccc4n3)cc2)c1,98,95,20
N#Cc1ccc(Cn2ccc3c4c(N)nc(N)nc4ccc32)cc1,92,95,64
CC(C)N1CCN(CCCCNc2c3ccccc3nc3ccccc23)CC1.Cl,100,0,38
Cc1[nH]c(C)c(-c2ccc(OCc3ccc(OC(F)(F)F)cc3)nc2)c(=O)c1Cl,98,96,3
CC(C)NCc1ccc(OCc2cccc(COc3ccc(CNC(C)C)cc3I)c2)c(I)c1.Cl,100,92,100

Structure (SMILES),Inhibition (Plasmodium falciparum [1]) [%],Inhibition (Plasmodium falciparum [2]) [%],Inhibition (HepG2) [%]
CN1CCN(c2ccnc3ccc(NC(=O)Nc4ccc(Cl)cc4)cc23)CC1,100,99,11
CCCCOC(=O)c1ccc(NC(=O)Nc2ccc(Cn3ncc(N4CCCNCC4)c(Cl)c3=O)cc2)cc1.O=C(O)C(F)(F)F,92,74,2
N#Cc1ccc(-c2ccc(OCC(O)CN3CCCN(C(=O)C(c4ccc5c(c4)OCO5)N4CCN(C/C=C/c5ccccc5)CC4)CC3)cc2)cc1 (stereo unspecified),99,77,25
COc1cc(N(Cc2ccc(F)cc2)C(=O)c2ccc(-c3ccccc3)cc2)ccc1OCCN1CCCC1.Cl,93,4,11
CNC(=O)c1ccccc1Nc1nc(Nc2ccc(CCN3CCN(C)CC3)cc2)ncc1Cl.Cl,97,98,76
O=C(Nc1ccc(Cn2ncc(N3CCNCC3)c(Cl)c2=O)cc1)Nc1ccc(-c2ccccc2)cc1.O=C(O)C(F)(F)F,98,33,29
COc1ccc(CCCCN2C(=O)C(c3ccccc3)(c3ccccc3)N=C2N)cc1.O=C(O)C(F)(F)F,97,95,40
C=CCOc1ccccc1CNCC(O)c1cc(Br)cs1 (stereo unspecified),93,72,25
O=C(COc1ccccc1)NC1CCN(c2ccnc3cc(Cl)ccc23)C1.O=C(O)C(F)(F)F (stereo unspecified),100,35,22
O=C(/C=C/c1ccc(Cl)c(Cl)c1)NCCCCCN1CCC(NC(=O)Nc2cccc(Cl)c2)CC1,100,13,52
Cc1cc(F)ccc1-c1nc(N(C)CCN(C)C(=O)N(C)c2ccccc2)nc2c1ccc(=O)n2-c1c(F)cccc1F.O=C(O)C(F)(F)F,87,77,0
CC(C)(C)c1cc(C(=O)N2CCN(c3ncnc4ccsc34)CC2)n(Cc2ccccc2)n1,95,83,2
CCc1cn2c3c(cc(C(=O)N[C@@H](Cc4ccccc4)[C@H](O)CNCC(C)C)cc13)N(C)S(=O)(=O)CC2,98,99,0
Cl.NC(=O)N1CCN(Cc2ccc(Br)cc2)CC1,96,0,83
Cc1[nH]c2ccc(O)cc2c1C1CCN(CCCCCNC(=O)/C=C/c2ccc(Cl)c(Cl)c2)CC1,100,1,33
COc1ccccc1CCNC(=O)c1cc(Br)cc(N2CCN(c3ccncc3)CC2)c1.O=C(O)C(F)(F)F,84,32,38

# Reference: ChEMBL document CHEMBL1157539, “Thousands of chemical starting points for antimalarial lead identification” (Nature, 2010)
